# Results reported in PubChem BioAssay (NCI).
# Values joined by “and” are separate entries in the source; they are usually repeats but may differ in a detail not shown here. Equal entries are not always repeated. The panel holds about 83,000 compounds, 20% with a hit somewhere; the sample as a whole holds those more often.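 Method: cells in 96-well plates; compound added at one concentration; 48 h incubation; percent growth measured; values under 10 scored active.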 Active and inactive are the calls of the source.
# System: MDA-MB-468 breast
# Test: NCI-60 one-dose screen, 48 h (100 = growth as untreated, 0 = no growth, -100 = all killed)
# Settings: 10 µM unless noted
row,Compound,growth
1,C=C1C(=O)O[C@H]2[C@H]1CC/C(COC(=O)c1cc(OC)c(OC)c(OC)c1)=C\CC[C@@]1(C)O[C@@H]21,-33.2% (active)
2,CCN(CC)CCOC(=O)Nc1ccccc1Cl,104% (inactive)
3,Cc1ccccc1[P+](Cc1ccccc1)(c1ccccc1)c1ccccc1,-14.4% (active)
4,Nc1c(C(=O)Nc2ccccc2)sc2nc3c(cc12)CN(Cc1ccccc1)CC3,76.2% (inactive)
5,COc1ccc(-c2csc(NC(=O)CN3CCN(CCO)CC3)n2)cc1NS(=O)(=O)c1cccc2c(N(C)C)cccc12,55.6% (inactive)
6,O=C(Nc1ccc(Br)cc1)c1cc(Br)ccc1O,-18.1% (active) and 15% (inactive)
7,CCC(=C(c1ccc(OCCN(CC)CC)cc1)c1ccc(OCCN(CC)CC)cc1)c1ccc(Cl)cc1,-79.1% (active)
8,COc1cc2c(c(OC)c1OC)-c1ccc(NNC(=S)N(Cc3cccc(C[N+](Cc4cccc(CNC56CC7CC(CC(C7)C5)C6)c4)(Cc4cccc(CNC56CC7CC(CC(C7)C5)C6)c4)Cc4cccc(CN(C(=S)NNc5ccc6c(cc5=O)[C@@H](NC(C)=O)CCc5cc(OC)c(OC)c(OC)c5-6)C56CC7CC(CC(C7)C5)C6)c4)c3)C34CC5CC(CC(C5)C3)C4)c(=O)cc1[C@@H](NC(C)=O)CC2 (stereo not given in full),-52.7% (active)
9,Nc1ccc2ccc(N)cc2c1,75.8% (inactive)
10,O=C(CN1CCN(c2cccc(Cl)c2)CC1)N1CCN(c2nnc(-c3ccc(Cl)cc3)c(-c3ccc(Cl)cc3)n2)CC1,97.5% (inactive)
11,CC1=CC(=C(c2ccc(N)cc2)c2ccc(N)cc2)C=CC1=N,-13.6% (active) and -1.34% (active)
12,CC(=O)[C@H]1CC[C@]2(C)[C@@H]1CC[C@@H]1[C@@]3(C)CC(CCC#N)(CCC#N)C(=O)C(C)(C)[C@@H]3CC[C@]12C,99.7% (inactive)
13,S=C(Nc1ccccc1)N1CCCCC1,90.3% (inactive)
14,Nc1ncccc1O,74% (inactive)
15,NC(=S)N/N=C(\c1ccc(Cl)cc1)C1CC1,18.5% (inactive)
16,COc1ccc([C@@H]2c3[nH]c4ccccc4c3C[C@H]3C(=O)N(C4CCN(CC5CCCCC5)CC4)CC(=O)N23)c(OC)c1,58.7% (inactive)
17,O=C1Nc2ccccc2/C1=C\c1c(-c2ccccc2)nc2ccccn12,15.3% (inactive)
18,O=C(N=Nc1c(O)[nH]c2ccccc12)Nc1ccc(F)cc1,103% (inactive)
19,COc1ccc(C2C3=C(COC3=O)N(CCO)c3cc4c(cc32)OCO4)cc1OC (stereo not given),8.1% (active)
20,O=C1C(Br)=C(c2ccccc2)C(=O)C(Br)=C1c1ccccc1,92% (inactive)

row,Compound,growth
1,CC1(C)O[C@H]2OC3CCC(=O)CC3(O)[C@H]2O1 (stereo not given in full),98.5% (inactive)
2,CCOC(=O)[C@@H]1CCCN(S(=O)(=O)c2ccc(S(=O)(=O)N(CC)CC)c(F)c2)C1,36% (inactive)
3,COc1cc(Cl)cc(-c2nn(-c3cccc(NC(=O)Nc4cccc(C(F)(F)F)c4)c3)cc2-c2ccncc2)c1,6.89% (active)
4,Nc1nc(N)c2nc(-c3cccc(O)c3)c(-c3cccc(O)c3)nc2n1,10.4% (inactive)
5,Cn1c(COC(=O)N2CCCCC2)nc2c(N3CCOCC3)nc(-c3ccccc3)nc21,-61.7% (active)
6,O=C1CSC(=S)N1Cc1cccnc1,47.6% (inactive)
7,Oc1ccc(/C=N/NC(=S)Nc2ccccc2)nc1,-37.7% (active)
8,Cn1c(-c2ccc(Br)cc2)c(O)c(=O)c2c(F)cccc21,39.7% (inactive)
9,Cc1ccc2oc(=O)cc(/C(=C3/C=CC=N3)c3ccc[nH]3)c2c1,3.2% (active)
10,N#CCCN1C(=O)CCC1C(=O)O (stereo not given),103% (inactive)
11,CCn1nc(-c2ccc(C(=O)OC)cc2)nc2c(=O)n(C)c(=O)nc1-2,82% (inactive)
12,Nc1nc(Nc2ccccc2)c2ncn(Cc3cc4c(cc3Br)OCO4)c2n1,14.7% (inactive)
13,CCN(CC)c1ccc(C(O)C2=CC(=O)c3ccccc3C2=O)cc1 (stereo not given),-53% (active)
14,CC(C)n1c(NCCc2ccc(O)c(O)c2)nc2c1c(=O)n(C)c(=O)n2C,73.8% (inactive)
15,C#CCn1c(C)cc(C)c(C#N)c1=O,132% (inactive)
16,Cc1ccc(C2=Nn3c(nnc3-c3ccccc3)SC2)cc1,25.1% (inactive)
17,Cn1cc(-c2nn3c(=O)cc(-c4ccccc4)nc3s2)c2cc(F)ccc21,38.9% (inactive)
18,CCCCCCCC/C=C/CCCCCCCC1=NCC[N+]1(CCO)CCO,23% (inactive)
19,COC(=O)/C=C1\S/C(=N\Nc2ccc([N+](=O)[O-])cc2[N+](=O)[O-])N(C2CCCCC2)C1=O,45.1% (inactive)
20,CC(C)c1ccc(NC(=O)Cc2ccc(Nc3ncnc4cc(-c5cnn(CCN(C)C)c5)ccc34)cc2)cc1,-86.9% [30 µM] (active)
